Growth data for eight compounds are collected here from PubChem BioAssay (NCI).

Compounds without any hit were thinned out: in the full panel of roughly 83,000, 20% have a hit.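 Step 1: grow cells in 96-well plates. Step 2: add test compound at a single concentration. Step 3: incubate 48 h. Step 4: record percent growth.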 A number with no mark means an inactive call. Calls of active or inactive are those of the source. Rule for the calls: active = growth percent below 10; inactive = the rest.

Common to all, as to test: NCI-60 one-dose screen, 48 h (100 = growth as untreated, 0 = no growth, -100 = all killed)
The subject of one assay is K-562 leukemia. Conditions: 10 µM unless noted.
In a further assay the test system is MALME-3M melanoma. The settings on record: 10 µM unless noted.
For a further assay, the system named is RXF 393 renal. Conditions: 10 µM unless noted.
Another assay concerns SF-295 CNS. The settings on record: 10 µM unless noted.
The test system of a further assay is UACC-257 melanoma. Conditions: 10 µM unless noted.
In a further assay the test system is HCT-15 colon. The settings on record: 10 µM.
The subject of the next assay is UACC-62 melanoma. The settings on record: 10 µM unless noted.
In the next assay the test system is LOX IMVI melanoma. Conditions: 10 µM unless noted.
Another assay has as its system SK-MEL-2 melanoma. The settings on record: 10 µM unless noted.
The subject of another assay is TK-10 renal. Conditions: 10 µM unless noted.
A further assay deals with ACHN renal. Conditions: 10 µM unless noted.
A further assay has as its system A498 renal. Conditions: 10 µM unless noted.
In another assay the test system is HL-60(TB) leukemia. Conditions: 10 µM unless noted.
The test system of the next assay is MOLT-4 leukemia. Conditions: 10 µM.
Another assay concerns OVCAR-8 ovarian. The settings on record: 10 µM unless noted.
The next assay relates to OVCAR-4 ovarian. Conditions: 10 µM unless noted.
The subject of the next assay is NCI/ADR-RES ovarian. Conditions: 10 µM unless noted.
A further assay relates to T-47D breast. Conditions: 10 µM unless noted.
Another assay deals with BT-549 breast. Conditions: 10 µM.
The test system of another assay is HCC-2998 colon. Conditions: 10 µM unless noted.

Consider `O=S(=O)(c1ccc(Cl)cc1)C(Cl)(Cl)Cl`, for which the growth with K-562 leukemia was 19.6%; in the assay on MALME-3M melanoma, 9.32% (active); in the assay on RXF 393 renal it was -5.22% (active); with SF-295 CNS it was 78.2%; with UACC-257 melanoma, 28.2%; with HCT-15 colon, 39%. Besides, the growth with UACC-62 melanoma was 46.6%; in the assay with LOX IMVI melanoma, 35.1%; in the assay with SK-MEL-2 melanoma, 25.1%; in the assay with TK-10 renal, 50.6%; in the assay with ACHN renal it was 26.1%; in the assay on A498 renal, 56.4%. The growth in the assay on HL-60(TB) leukemia is 1.02% (active); in the assay with MOLT-4 leukemia, 16.2%; with OVCAR-8 ovarian, 58.5%; in the assay on OVCAR-4 ovarian it was 61.6%; in the assay on NCI/ADR-RES ovarian, 29%; with T-47D breast, 11.4%. In addition, the growth is 34.1% with BT-549 breast and 18.3% in the assay with HCC-2998 colon.

`O=C(O)C1[O][Sb][O]C1C(=O)O` (centres undefined): the growth was 89.1% in the assay with K-562 leukemia; 86.8% in the assay with MALME-3M melanoma; 116% in the assay with RXF 393 renal; 123% in the assay with SF-295 CNS; 98.2% with UACC-257 melanoma; 88.5% with HCT-15 colon. The growth with UACC-62 melanoma was 110%; in the assay with LOX IMVI melanoma it was -57.9% (active); in the assay with SK-MEL-2 melanoma, 96.5%; in the assay on TK-10 renal, 101%; with ACHN renal it was 106%; in the assay on A498 renal, 116%. Also, the growth is 91.1% in the assay with HL-60(TB) leukemia; 94.6% with MOLT-4 leukemia; 101% in the assay on OVCAR-8 ovarian; 99.2% with OVCAR-4 ovarian; 103% with NCI/ADR-RES ovarian; 89.3% with T-47D breast. Besides, the growth was 84.6% with BT-549 breast and 106% with HCC-2998 colon.

With `CC1(C)N=C(N)N=C(N)N1c1ccc(CCCCc2ccc(S(=O)(=O)F)cc2)cc1`, the growth was 19.7% in the assay with K-562 leukemia; 52.8% in the assay on MALME-3M melanoma; 43.2% in the assay with RXF 393 renal; 7.77% (active) in the assay with SF-295 CNS; 39.1% with UACC-257 melanoma; 36.8% in the assay on HCT-15 colon. The growth in the assay with UACC-62 melanoma is 19.8%; with LOX IMVI melanoma, 15.2%; in the assay on SK-MEL-2 melanoma, 56.1%; in the assay with TK-10 renal, 14.1%; in the assay on ACHN renal, 39.2%; with A498 renal it was 42.3%. The growth in the assay with HL-60(TB) leukemia was 21.2%; in the assay on MOLT-4 leukemia, 25.3%; in the assay with OVCAR-8 ovarian, 24.3%; in the assay with OVCAR-4 ovarian it was 86.1%; in the assay on NCI/ADR-RES ovarian, 113%; in the assay with T-47D breast, 16.6%. Further, the growth in the assay on BT-549 breast is 48.7%; in the assay on HCC-2998 colon, 45.3%.

In the case of `CC(C)(O)/C=C/C(=O)[C@](C)(O)[C@H]1[C@H](O)C[C@@]2(C)[C@@H]3CC=C4[C@@H](C=C(O)C(=O)C4(C)C)[C@]3(C)C(=O)C[C@]12C`, the growth with K-562 leukemia was -32.4% (active); with MALME-3M melanoma, -66.5% (active); in the assay with RXF 393 renal, 0.503% (active); in the assay on SF-295 CNS it was -43.2% (active); in the assay with UACC-257 melanoma, 0.414% (active); with HCT-15 colon, -52% (active). Further, the growth with UACC-62 melanoma was -29.9% (active); in the assay on LOX IMVI melanoma, -59.6% (active); in the assay on SK-MEL-2 melanoma, -43.6% (active); in the assay with TK-10 renal, -54.9% (active); with ACHN renal it was -29.9% (active); in the assay with A498 renal, -79.8% (active). The growth was -38.9% (active) in the assay with HL-60(TB) leukemia; -15.1% (active) in the assay on MOLT-4 leukemia; -45.9% (active) in the assay with OVCAR-4 ovarian; 12.2% with NCI/ADR-RES ovarian; -15.3% (active) with T-47D breast; -60.1% (active) with BT-549 breast. The growth with HCC-2998 colon is -99% (active).

For the compound `CN1CCN(C(=O)COc2ccc(/C=C3\CC4C5CC=C6CC(Cl)CCC6(C)C5CCC4(C)C3=O)cc2)CC1` (centres undefined), the growth was 18.3% in the assay on K-562 leukemia; 73.8% with MALME-3M melanoma; 79% in the assay on RXF 393 renal; 82.8% with SF-295 CNS; 38.8% in the assay with UACC-257 melanoma; 54.4% with HCT-15 colon. Also, the growth was 90% in the assay on UACC-62 melanoma; 23.5% with LOX IMVI melanoma; 89.8% in the assay with SK-MEL-2 melanoma; 88.2% in the assay on TK-10 renal; 80.1% in the assay on ACHN renal; 75.3% with A498 renal. Also, the growth in the assay with HL-60(TB) leukemia was 38.3%; in the assay with MOLT-4 leukemia, 59.3%; in the assay on OVCAR-8 ovarian it was 78.9%; with OVCAR-4 ovarian, 70.7%; with NCI/ADR-RES ovarian it was 69.2%; in the assay on T-47D breast, 71.2%. Moreover, the growth was 87.3% in the assay on BT-549 breast and 90.6% in the assay with HCC-2998 colon.

As to `C[C@]12CC[C@@H]3c4ccc(OC(=O)Cc5ccc(N(CCCl)CCCl)cc5)cc4CC[C@H]3[C@@H]1CC[C@@H]2OC(=O)Cc1ccc(N(CCCl)CCCl)cc1`, the growth in the assay on K-562 leukemia is 106%; in the assay with MALME-3M melanoma it was 113%; in the assay with SF-295 CNS it was 103%; in the assay on HCT-15 colon, 113%; with UACC-62 melanoma, 88%; in the assay with LOX IMVI melanoma, 108%. In addition, the growth was -3.92% (active) with SK-MEL-2 melanoma; 120% in the assay on TK-10 renal; 109% with ACHN renal; 121% in the assay on A498 renal; 108% in the assay on HL-60(TB) leukemia; 104% in the assay on MOLT-4 leukemia. Moreover, the growth in the assay with OVCAR-8 ovarian was 109%; with OVCAR-4 ovarian, 111%; in the assay with NCI/ADR-RES ovarian, 55.9%; in the assay with T-47D breast it was 121%.

As to `CCOc1cc(C=C(C#N)C#N)cc(Br)c1O`, the growth is 75.2% with K-562 leukemia; 106% with MALME-3M melanoma; 121% in the assay on RXF 393 renal; 110% in the assay on SF-295 CNS; 107% with UACC-257 melanoma; 102% in the assay on HCT-15 colon. Further, the growth is 105% with UACC-62 melanoma; 97.1% with LOX IMVI melanoma; 102% with SK-MEL-2 melanoma; 102% with TK-10 renal; 106% in the assay with ACHN renal; 96.4% with A498 renal. The growth in the assay on MOLT-4 leukemia is 85.5%; with OVCAR-8 ovarian, 102%; in the assay with OVCAR-4 ovarian, 103%; in the assay on NCI/ADR-RES ovarian, 104%; in the assay with T-47D breast, 98.5%; in the assay with BT-549 breast, 99.1%. For the same compound, in the assay with HCC-2998 colon, the growth was 99.4%.

Turning to `NC(=O)NC(=O)CI`, the growth is 17.7% in the assay on K-562 leukemia; -43.6% (active) in the assay with MALME-3M melanoma; 65% in the assay with RXF 393 renal; 119% in the assay on SF-295 CNS; 79.1% with UACC-257 melanoma; 85.7% in the assay with HCT-15 colon. The growth in the assay on UACC-62 melanoma is 86.7%; in the assay with LOX IMVI melanoma it was -67.3% (active); in the assay on SK-MEL-2 melanoma it was 92.1%; in the assay with TK-10 renal, 88.6%; in the assay with ACHN renal, 84.7%; in the assay on A498 renal, 97.9%. The growth in the assay on HL-60(TB) leukemia was 98.3%; in the assay with MOLT-4 leukemia, 13.8%; in the assay on OVCAR-8 ovarian, 101%; with OVCAR-4 ovarian, 94.4%; in the assay on NCI/ADR-RES ovarian it was 99.4%; with T-47D breast, 8.8% (active). For the same compound, the growth in the assay with BT-549 breast is 85.8%; in the assay on HCC-2998 colon it was 113%.
